Reference: the supplement of paper PMC7184167
Counter-ions that a name gives are not always drawn.

What follows are molecules tested on replication-induced senescent mouse newborn dermal fibroblasts (NBF) (assay: relative cell viability of senescent cells (fraction); higher = less killing of senescent cells). Settings: 1 µM; 3 days.
Protocol: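 Replication-induced senescent newborn mouse skin fibroblasts (NBFs) in 24-well plates were treated with a Selleck FDA-approved drug library at 1 µM for 3 days.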

Row | Compound | relative cell viability
1 | CN(C)CCOC(c1ccccc1)c1ccccc1 [Diphenhydramine HCl] | 1.14
2 | O=S(=O)(O)CCSSCCS(=O)(=O)O [Dimesna] | 0.736
3 | NC(=O)N1c2ccccc2C=Cc2ccccc21 [Carbamazepine] | 0.859
4 | CC(C)OC(=O)OCOP(=O)(CO[C@H](C)Cn1cnc2c(N)ncnc21)OCOC(=O)OC(C)C [Tenofovir Disoproxil Fumarate] | 0.84
5 | COc1ccccc1OCC(O)CN1CCN(CC(=O)Nc2c(C)cccc2C)CC1 (configuration not stated) [Ranolazine 2HCl] | 0.773
6 | C[C@]1(O)C[C@@H](c2nc(-c3ccc4ccc(-c5ccccc5)nc4c3)c3c(N)nccn32)C1 [Linsitinib (OSI-906)] | 0.445
7 | COc1cc2nc(N(C)CCCNC(=O)C3CCCO3)nc(N)c2cc1OC (configuration not stated) [Alfuzosin HCl] | 0.96
8 | COc1cc2c(Oc3ccc(NC(=O)C4(C(=O)Nc5ccc(F)cc5)CC4)cc3F)ccnc2cc1OCCCN1CCOCC1 | 0.757
9 | COc1cc2c(Oc3ccc4[nH]c(C)cc4c3F)ncnc2cc1OCCCN1CCCC1 [Cediranib (AZD2171)] | 0.269
10 | Cc1cnc(C(=O)NCCc2ccc(S(=O)(=O)NC(=O)NC3CCCCC3)cc2)cn1 [Glipizide] | 0.23
11 | Oc1ccc(/C=C/c2cc(O)cc(O)c2)cc1 [Resveratrol] | 1.02
12 | CO[C@H]1/C=C/O[C@@]2(C)Oc3c(C)c(O)c4c(O)c(c5c(nc6cc(C)ccn65)c4c3C2=O)NC(=O)/C(C)=C\C=C\[C@H](C)[C@H](O)[C@@H](C)[C@@H](O)[C@@H](C)[C@H](OC(C)=O)[C@@H]1C [Rifaximin] | 0.971
